Screens (PubChem BioAssay)
Rows were chosen to be rich in hits. Some 3.1% of all compounds tested hit in one or more screens of this group.
PNC inhibitor: perinucleolar compartment assembly inhibition | 3.1% of 140,000 active | PC3M PTB-GFP, PNC prevalence imaging, 16 h; hits give low values | AID 2417 | activity change (PNC), negative = inhibition, % at 10 µM;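 active = readout at or below -70, meaning at least 70% loss of cells showing the perinucleolar compartment, a nuclear body marking cancer cells; inconclusive = readout between -30 and a set limit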
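Read-out is percentage of cells bearing a perinucleolar compartment, from automated 20x imaging of fixed, Hoechst-stained PC3M PTB-GFP cells. Cells were seeded 4 h, then exposed 16 h to compound (23 nl of library stock) in duplicate plates.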
12-hLO inh: 12-hLO (ALOX12) enzyme inhibition. P18054. purified 12-hLO, xylenol orange hydroperoxide absorbance. Potency, µM (highest dose often 57.1 µM), usual class: inhibitors. 0.12% of 150,000 active; also: nearly all actives have a fitted effect of over 55% in size
Target sequence (P18054 whole entry, looked up): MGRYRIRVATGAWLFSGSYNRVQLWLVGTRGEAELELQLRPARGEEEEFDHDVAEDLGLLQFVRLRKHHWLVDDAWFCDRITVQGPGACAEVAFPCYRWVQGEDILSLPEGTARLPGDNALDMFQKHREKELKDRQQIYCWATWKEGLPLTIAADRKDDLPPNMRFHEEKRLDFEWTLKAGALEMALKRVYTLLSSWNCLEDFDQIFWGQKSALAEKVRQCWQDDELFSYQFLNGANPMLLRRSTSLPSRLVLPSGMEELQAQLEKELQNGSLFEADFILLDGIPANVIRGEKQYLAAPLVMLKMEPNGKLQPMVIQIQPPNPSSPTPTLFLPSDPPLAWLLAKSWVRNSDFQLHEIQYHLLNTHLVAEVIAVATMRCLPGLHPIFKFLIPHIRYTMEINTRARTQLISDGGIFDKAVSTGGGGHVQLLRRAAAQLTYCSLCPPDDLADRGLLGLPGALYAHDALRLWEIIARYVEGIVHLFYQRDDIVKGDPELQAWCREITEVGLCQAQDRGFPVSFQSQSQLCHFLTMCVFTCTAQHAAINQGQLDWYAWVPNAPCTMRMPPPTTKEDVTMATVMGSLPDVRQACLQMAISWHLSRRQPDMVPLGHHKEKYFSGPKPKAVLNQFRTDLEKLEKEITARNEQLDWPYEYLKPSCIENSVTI
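Xylenol orange chromogenic assay: hydroperoxide from 12hLO oxidises Fe(II), giving red-shifted Fe(III)-XO absorbance. Conditions: 150 nM enzyme, 40 uM arachidonic acid, 25 mM Hepes pH 7.0, 0.01% Triton X-100, 30 min, room temperature.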
ALOX15B inhib: 15-hLO-2 (ALOX15B) enzyme inhibition; purified 15hLO-2, xylenol orange hydroperoxide absorbance; Potency, µM (series often up to 57.1 µM), usual class: inhibitors; O15296; 0.56% of 110,000 active; also: nearly all actives have a fitted effect of over 60% in size
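Screening format was qHTS against 50 nM purified 15hLO-2 in Hepes pH 7.5 with detergent. Activity follows hydroperoxide formation from 45 uM arachidonic acid, measured as 573:405 nm absorbance ratio of the ferric-xylenol orange complex.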
Hits are given with their value; – = inactive; ? = inconclusive; · = no result shown; [ ] = dose if it differs, or a comment. Unless noted, calls follow the shape of the dose curve; as a rule, active = well fitted curve in the direction sought with a large enough effect; inconclusive = small, poorly fitted or top-dose-only effect, or another doubt; inactive = no such curve, though single readings can be large; an effect the other way counts as inactive or inconclusive.

SMILES	PNC inhibitor	12-hLO inh	ALOX15B inhib
Cc1nc2ccccc2c(=O)n1NC(=O)c1c(O)c2c(n(CC(C)C)c1=O)CCCC2	-94	–	·
CC(=O)OCC1=C(C(=O)O)N2C(=O)C(NC(=O)CSc3ccncc3)[C@@H]2SC1 (some centres undefined)	·	–	–
c1ccc(-c2cc3c(nn2)CCc2nonc2-3)cc1	-102	–	–[2.29 µM]
Cc1ccc(-n2c(C)cc3c2CC(C)(C)CC3=O)cc1C	-85	–	–
Cc1cc([N+](=O)[O-])cc(C)c1OCC(=O)N/N=C/c1ccc(OC(=O)c2ccccc2Br)cc1	–	–	·
O=C(CSc1nnc2scc(-c3ccccc3)n12)NCc1ccc2c(c1)OCO2	–	–	–
CCOC(=O)C(NC(=O)c1ccccc1)(N1CCCC1=O)C(F)(F)F (centres undefined)	-85	–	–
O=c1cc(N=Nc2ccc(O)cc2)[nH]c(=O)[nH]1	·	–[11.4 µM]	–[11.4 µM]
Clc1ccc(CNCc2cccs2)cc1Cl	–	–	·
O=C(O)c1cc(C(=O)C(=O)c2cc(C(=O)O)c(O)c3ccccc23)c2ccccc2c1O	·	–[11.4 µM]	?
O=C(CN(Cc1ccccc1)S(=O)(=O)c1ccccc1)N1CCOCC1	-101	–	–
Cc1ccccc1Cn1nnc(C(=O)Nc2cccc(C)c2C)c1N	–	–	–
COc1cccc(C2(c3cccc(OC)c3)CC2C(=O)Nc2ccccc2Cl)c1 (centres undefined)	-82	–	·
O=C(NC(=S)Nc1ccccc1)c1ccc(-c2ccccc2)cc1	–	–	·
COc1ccc(C(=O)c2ccc(O)cc2)c(O)c1O	·	–	–
COc1cccc(/C=N/NC(=O)c2csc(-n3nc(C)cc3C(F)(F)F)n2)c1	-90	–	–
COCCn1nnnc1CN1CCC(C)CC1	-100	–	·
CCCCOc1ccc(-c2nnn(CC(=O)NCc3ccco3)n2)cc1	–	–	–
Clc1ccccc1Cn1nnc2c(Nc3ccccc3)ncnc21	–	–	–
CC1(C)CC(=O)C2=C(C1)N(c1ccc(Cl)cc1)C(=O)C2(O)C(F)(F)F (centres undefined)	?	–	·
N[C@H](CCC(=O)NCS(=O)(=O)O)C(=O)O	·	–	–
COc1ccc(-n2c(=O)c(C)nc3cnc(Nc4cccc(OC)c4)nc32)cc1	·	–	–
COc1ccc(CNC(=S)Nc2ccccc2C)cc1	?	–	–
O=C(c1ccco1)N1CCC2(CCN(Cc3ccccc3)CC2)CC1	·	–	–
Cn1cccc1C(=O)N1CCC2(CCN(Cc3ccc(C#N)cc3)CC2)CC1	·	–	–
SMILES	PNC inhibitor	12-hLO inh	ALOX15B inhib
CCC1=C2CC[C@H]3C(=O)N(CC(=O)OC)C(=O)[C@H]3[C@H]2[C@@]2(C)C(=O)N(CC3CC3)C(=O)N2C1=O	·	–	–
CC(=O)O[C@](C)(CCC=C(C)C)C1CC=C(C)CC1 (some centres undefined)	·	–	–
Cc1ccccc1-c1ccc2ncnc(N3CCOCC3)c2c1	·	·	–
O=C(NCCO)c1ccc(Cl)cc1	·	–[11.4 µM]	–[11.4 µM]
O=C(Nc1ccc(OCc2ccccc2)cc1)c1cccnc1	-112	–	–
CO[C@H]1C[C@@H](O[C@@H]2[C@H](C)[C@H](O[C@@H]3O[C@@H](C)C[C@@H](N(C)C)[C@@H]3O)[C@H](C)C[C@]3(CO3)C(=O)[C@H](C)[C@H](O)[C@H](C)[C@H](C)OC(=O)[C@@H]2C)O[C@@H](C)[C@H]1O	·	–	–
O=C(NC(=S)N1CCCCC1)c1cccs1	–	–	·
CC(C)C[C@@H](CC(=O)N[C@@H](CCCN)CC(=O)N[C@@H]1CCCC[C@H]1C(=O)N[C@H](CC(=O)N[C@@H](CCC(=O)O)CC(=O)O)Cc1ccccc1)NC(=O)[C@@H]1CCCC[C@H]1N	·	–	·
CCCCC1=CC2=C(OC(C)=O)C(=O)C(C)(OC(=O)CC)C(=O)C2=CO1 (centres undefined)	·	–	·
Cc1ccc(-c2csc(N(C)C(=O)c3c(C)nn(-c4ccccc4)c3Cl)n2)cc1	-99	–	–[11.4 µM]
COc1cc(NC(=O)c2ccccc2[N+](=O)[O-])ccc1NC(=O)C(C)C	–	–	·
O=C(NCCCc1ccccc1)Nc1ccccc1	–	–	·
Cn1c(=O)c2c(ncn2CCSS(=O)(=O)O)n(C)c1=O	·	–[11.4 µM]	–[11.4 µM]
COc1ccc(OC)c(NC(=O)CN2C(=O)NC3(CCOc4ccccc43)C2=O)c1 (centres undefined)	–	–	–
CCCCCCCC(=O)OC[C@H](CO)OC(=O)CCCCCCC	·	–	·
CCC(=O)Nc1cnc(NC(=O)c2cccc(F)c2)cc1C	-100	–	·
COc1cccc2c1OC(=O)CC2c1ccccc1C (centres undefined)	·	–[0.00818 µM]	–[0.0915 µM]
CC1(C)N=C(N)N=C(N)N1CCCCc1ccccc1	·	–[11.4 µM]	–[11.4 µM]
O=C(N/N=C/c1cn(-c2ccccc2)nc1-c1cc2ccccc2o1)c1ccncc1	–	–	·
CN1c2cccc3cccc(c23)N(C)C1(C)C	–	–	16µM
CCOc1ccccc1C1CC(=O)Nc2cc(OC)c(OC)c(OC)c21 (centres undefined)	–	–	–
NC(=O)C1C(c2ccccc2)=C1c1ccccc1	-127	–	–
CCOc1cc(/C=C2\SC(=S)N(Nc3ccccc3)C2=O)ccc1O	–	?	13µM
CCc1nnc(NC(=O)c2cccc(OC)c2)s1	–	–	–[11.4 µM]
CN1CCc2c(cc(O)c(O)c2Cl)[C@H](c2cccc(Cl)c2)C1	·	–	?
SMILES	PNC inhibitor	12-hLO inh	ALOX15B inhib
COCCCn1c(SCc2cccc(C(F)(F)F)c2)nc2cc(OC)c(OC)cc2c1=N	-106	–	·
CCC(=O)OCN1C(=O)C=CC1=O	·	–[11.4 µM]	–[11.4 µM]
O=C(O)c1ccccc1CN1CCC[C@@H](C(=O)O)C1	·	–[11.4 µM]	–[11.4 µM]
CCc1ccc(C(C)NC(=O)c2ccc(F)cc2)cc1 (centres undefined)	–	–	–
C=CCN1C(=O)C2(/C(=C(\O)c3ccc4c(c3)OCCO4)C(=O)C(=O)N2CCCOC)c2ccccc21 (centres undefined)	-96	–	–
COc1ccc(Oc2ncc3nc(CCc4ccccc4)c(=O)n(CCC#N)c3n2)cc1	·	–	–
CCCOc1ccccc1C1CC(=O)NC2=C1C(=O)CCC2 (centres undefined)	–	–	–
O=C(Cc1ccccc1)Nc1nc(-c2cccc([N+](=O)[O-])c2)cs1	-103	–	·
CCN1CCN(c2nc3ccccc3nc2C(C#N)S(=O)(=O)c2ccc(C)cc2)CC1 (centres undefined)	–	–	–
O=c1cc(O)c2c(=O)n(-c3ccccc3)c3c(c2o1)CCCCCC3	-88	–	·
CCC(C)C(=O)OC1C2CC3=C4CC(=O)OC(c5ccoc5)[C@]4(C)CCC3[C@@](C)(C2=O)C(CC(=O)OC)C1(C)C (some centres undefined)	·	–	–
Cc1ccc(-n2nnnc2SCC(=O)N2CCN(C(=O)c3ccco3)CC2)c(C)c1	-83	–	–
CC(=O)NC1=NN(C(C)=O)C(c2cccs2)S1 (centres undefined)	-100	–	·
C[C@H]1Cc2c(-c3ccccc3)nc3c(c2CO1)CN(C(=O)c1ccco1)CC3	·	–[11.4 µM]	·
COc1ccc2nc3oc(C(=O)N4CCN(c5cccc(Cl)c5)CC4)cc3cc2c1	-87	–	–
O=S(=O)(c1ccccc1)N1CCC2(CCCN(Cc3ccncc3)C2)CC1	·	–	–
C/C(=N/NS(C)(=O)=O)c1ccc2ccccc2c1	-103	–	–
CCN(CC)c1ccc(/C=N/NC(=S)NCc2ccc(OC)cc2)cc1	–	?	·
